Screening data: PubChem BioAssay, National Center for Advancing Translational Sciences (NCATS)
A selection: hits, their analogues and other compounds. The true share with any hit is near 7.5%.
HCMV inh = human cytomegalovirus inhibition; HFF cells, HCMV-luciferase reporter, 72 h; active compounds read low; activity change, negative = inhibition, % at 57.5 µM; 410,000 tested, 4.5% active; in the data active = activity change below about -60%; inconclusive = no clear call, values can overlap the other calls; inactive = above about -39%
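HFF cells seeded 16 h at 37C, treated with compounds, infected with luciferase-reporter HCMV at MOI 1 PFU/cell; luciferase read at 72 h post infection, normalized to buffer-only and Salinomycin controls.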
VACV mCherry inh = vaccinia inhibition (mCherry reporter). AID 720579. 310,000 tested, 0.63% active. Vaccinia virus mCherry reporter infection, fluorescence. Potency, µM (doses to about 36.5 µM), inactives show at the highest dose activity change, negative = inhibition, hits mostly inhibitors; calls by dose curve; tested in A549 cells; note: potency is the fitted concentration of half-maximal effect; nearly all actives have a fitted effect of over 35% in size
FMDV inh = antivirals against foot and mouth disease virus | FMDV antiviral cell-based qHTS | Potency, µM (doses to about 57.9 µM), for inactives: top-dose activity change, negative = inhibition, hits mostly inhibitors | 410,000 tested, 1.2% active | AID 1159524; calls by dose curve; tested in HEK293T cells; note: read-out not given here; potency is the fitted concentration of half-maximal effect; nearly all actives have a fitted effect of over 45% in size
HCV inh = inhibitors of hepatitis C virus infection; Potency, µM (highest dose often 41.8 µM), for the others: at the top dose activity change, negative = inhibition, usual class: inhibitors; 340,000 tested, 3.4% active; AID 651820; Huh7.5.1 HCVcc-Cre infection, luciferase reporter, 44 h; note: potency is the fitted concentration of half-maximal effect
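Luciferase read-out (15 sec integration) after a 15 min room-temperature substrate step quantifies HCVcc-Cre infection. Cells, 1,000 per well, had compound added 4 h post-plating, then virus at ~0.5 moi, and were cultured 44 h.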
Vaccinia Venus = inhibitors of vaccinia virus (Venus reporter). 330,000 tested, 0.46% active. AID 720580. Vaccinia virus Venus reporter expression, fluorescence. Potency, µM (top dose mostly 36.5 µM), without a hit: at the top dose activity change, negative = inhibition, hits mostly inhibitors; calls by dose curve; tested in A549 cells; note: potency is the fitted concentration of half-maximal effect; nearly all actives have a fitted effect of over 30% in size
FBPA Giardia inh = Giardia lamblia aldolase inhibition | AID 2451 | A8B2U2 | 290,000 tested, 0.71% active | Potency, µM (top dose mostly 59.6 µM), for the others: at the highest dose activity, negative = inhibition, actives largely listed as inhibitors | purified Giardia FBPA; note: potency is the fitted concentration of half-maximal effect; nearly all actives have a fitted effect of over 55% in size
Target sequence (A8B2U2 whole entry, looked up): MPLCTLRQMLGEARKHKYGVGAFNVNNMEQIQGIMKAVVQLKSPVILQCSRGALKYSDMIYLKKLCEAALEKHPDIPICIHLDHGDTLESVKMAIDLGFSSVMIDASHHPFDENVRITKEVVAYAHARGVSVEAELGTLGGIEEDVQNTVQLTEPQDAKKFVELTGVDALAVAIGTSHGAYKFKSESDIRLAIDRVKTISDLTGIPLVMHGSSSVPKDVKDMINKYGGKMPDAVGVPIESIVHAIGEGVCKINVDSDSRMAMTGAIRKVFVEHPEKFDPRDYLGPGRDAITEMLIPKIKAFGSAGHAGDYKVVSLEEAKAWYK
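Giardia FBPA (40 nM reagent) was preincubated 10 min at RT with compound (up to 57.5 uM final), then substrate plus GAPDH/TPI/NAD/arsenate coupling system with diaphorase/resazurin was added; resorufin fluorescence (525/598 nm) was read after 20 min.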
Numbers without * were called inactive; i = inactive; ? = inconclusive; nt = no result given; ! = not confirmed by another sample; [ ] = another dose, or the depositor's remark. Unless noted, calls come from the whole dose curve; as a rule, active = well fitted curve in the direction sought with a large enough effect; inconclusive = small, poorly fitted or top-dose-only effect, or another doubt; inactive = no such curve, though single readings can be large; an effect the other way counts as inactive or inconclusive. % is set by controls: 0 for no effect and ±100 for the full control effect.

SMILES	HCMV inh	VACV mCherry inh	FMDV inh	HCV inh	Vaccinia Venus	FBPA Giardia inh
CC(=O)Nc1ccc(NC(=O)c2cc(CN3CCCC3)on2)cc1	20	1%	-17%	nt	-1%	nt
CC(=O)Nc1cc(O)c2nonc2c1O	nt	11µM*	nt	nt	3.5µM*	nt
CCC1=C(c2ccc(C)cc2)S(=O)(=O)N=C1N1CCC(C(=O)NCCc2ccc(Cl)cc2)CC1	-87*	-24%	-17%	nt	?	nt
CCN(CC)CCCNC(=O)c1nn(-c2ccc(OC)cc2)c(=O)c2c1c1ccccc1n2C	14	3%	-1%	nt	-15%	nt
COc1ccc(OC)c(-n2nnnc2SCC(=O)Nc2ccc(C(=O)N3CCCCC3)cc2)c1	-64*	-20%	nt	-24%	-26%	0%
CCOC(=O)c1ccc(N2CCN(c3cc(Cl)ccc3C)CC2)c(NC(=O)Nc2ccc(OCC)cc2)c1	19	0%	-15%	nt	-12%	nt
O=c1cc(CN(Cc2ccccc2)Cc2ccccc2)c2ccccc2o1	-8	i	-19%	nt	1%	nt
COc1cc2cc(CN(Cc3cccs3)C(=S)Nc3ccc(C)cc3)c(=O)[nH]c2cc1OC	-69*	-4%	0%	-32%	-29%	-2%
CCOC(=O)c1cc(C#N)c(N2CCN(c3ccccn3)CC2)nc1-c1ccccc1	-29	-12%	-17%	?	-16%	0%
Nc1nc(N)c(N)c(=O)[nH]1	nt	i	nt	nt	-13%	nt
Cc1cccc(-c2nnc(SCCC(=O)O)o2)c1	-88*	-6%	?	nt	0%	nt
COC(=O)C1=C(C(=O)OC)[C@]2([C@H]3CCCCN[C@@H](Cc4ccccc4)C(=O)N3Cc3ccccc3)C=C[C@H]1O2	-70*	-20%	?	11µM*	?	nt
Cc1ccc(N2CCN(C(=O)c3cn(C)c4ccc(S(=O)(=O)N5CCCC5)cc4c3=O)CC2C)cc1 (centres undefined)	?	-17%	12%	nt	-12%	nt
COc1ccc(SCC2CN(C)CCC2c2ccc(F)cc2)cc1 (centres undefined)	-10	nt	14%	11µM*	nt	nt
CC(C)Oc1cccc(C(=O)C2CCCN(Cc3cccn3-c3ccccn3)C2)c1 (centres undefined)	-71*	-5%	9%	-18%	-6%	3%
NC(=S)N/N=C1\CC(c2ccc3c(c2)OCCO3)Oc2ccc(F)cc21 (centres undefined)	-32	11µM*	-26%	?	?	-6%
Cc1ccc(NC(=O)COC(=O)C2=NN(c3ccccc3)C(=O)CC2)c(Br)c1	0	i	-10%	4%	-6%	nt
CCOC(=O)C(=Cc1ccc(-c2ccsc2C(=O)OC)o1)C(=O)OCC	-9	nt	32µM*	?	nt	-10%
O=C(CCCCCNc1nc(=S)[nH]c2ccccc12)N1CCN(c2ccccn2)CC1	?	nt	nt	nt	nt	-1%
Cc1ccc(C)c2c1[nH]c1ccc([N+](=O)[O-])cc12	-30	-2%	-12%	10µM*	-29%	-1%
Cc1nc(NC(=O)c2ccccc2)sc1-c1csc(Nc2ccc(Cl)cc2)n1	nt	nt	nt	nt	nt	-2%
CCc1ccn2cc(-c3ccc4c(c3)OCO4)nc2c1	-78*	-22%	8.9µM*	?	-17%	?
S=C(NCCc1ccccc1)Nc1ccccc1Cl	-64*	i	35%	-24%	2%	0%
COc1ccc2[nH]c(C)c(CCNC(=S)Nc3ccc(C)cc3)c2c1	-68*	nt	40%	?	nt	-20%
CNC(=O)/C(C#N)=C1/SC(Cc2ccc(F)cc2)C(=O)N1c1ccccc1 (centres undefined)	?	-6%	-6%	11%	5%	1%
SMILES	HCMV inh	VACV mCherry inh	FMDV inh	HCV inh	Vaccinia Venus	FBPA Giardia inh
Cc1ccc2nc(Cl)c(-c3ccccc3)cc2c1	17	-1%	29%	-27%	-9%	nt
CC(C)[C@H]1C(=O)Nc2ccccc2N1C(=O)N[C@@H](Cc1ccccc1)C(=O)N[C@@H](Cc1ccccc1)C(=O)O	6	3%	-13%	2%	8%	8%
CCCC[C@H]1COCCS(=O)(=O)N1Cc1cccc([N+](=O)[O-])c1	-100*	-4%	-1%	-5%	-10%	-4%
O=C(c1cccc(Br)c1)N1CCCc2ccccc21	22	nt	-2%	2%	nt	-10%
NC1(C(=O)O)CC(C(=O)O)C1 (centres undefined)	nt	i	-10%	nt	-10%	5.6µM*!
Cc1c(N2C(=O)/C(=C\c3ccccc3O)SC2=S)c(=O)n(-c2ccccc2)n1C	-27	8%[7.34 µM]	?	5%	22%[7.34 µM]	?
COC(=O)c1ccc(CSc2nnc(-c3c[nH]c4ccccc34)n2-c2ccccc2)cc1	-31	-10%	-21%	22µM*	-12%	0%
Cc1ccc(NC(=O)c2oc3ccc4c(c3c2C)C(=O)CC(C)(C)O4)c(C)c1	41	1%	25%	nt	-8%	nt
CCCCCn1c(=O)[nH]c2cc(C(=O)N3CCN(c4ccc(F)cc4)CC3)ccc2c1=O	-76*	-7%	?	?	6%	nt
CC1=CC2OC3CC4OC(=O)C=CC=CC(C(C)O)OCC(O)C(C)CC(=O)OCC2(CC1O)C4(C)C31CO1 (centres undefined)	-97*	nt	nt	nt	nt	nt
COC(=O)c1cccc2c1-c1ccccc1/C2=N\NC(N)=O	-19	nt	0%	?	nt	10%
COC(=O)c1cccc(Nc2nc(-c3cccnc3)nc3ccccc23)c1	-9	-15%	?	7.1µM*	-24%	4%
NC(=S)N/N=C1\CC(c2ccc3c(c2)OCCCO3)Oc2ccc(F)cc21 (centres undefined)	-14	-27%	?	8.9µM*	0%	-8%
CC1(C)CC(N=Cc2c(O)n(Cc3ccc4c(c3)OCO4)c(=O)c3ccccc23)CC(C)(C)N1	-33	i	-19%	11µM*	-4%	2%
O=C(NCCc1c[nH]c2ccccc12)C(=O)NCC1OCCCN1S(=O)(=O)c1ccc(F)cc1 (centres undefined)	?	-29%	?	?	-17%	1%
CC(C)c1ccc(N2C(=O)CSC23C(=O)N(C)c2ccccc23)cc1 (centres undefined)	-12	0%	-20%	nt	10%	nt
O=C(CCSCc1ccc(Cl)cc1)NCc1cccnc1	7	-21%	-23%	-5%	-3%	0%
CCOC(=O)c1c(C)n(C)c2cc(Br)c(C(=O)OC)cc12	11	nt	-18%	10µM*	?	-9%
O=C(CCl)N1c2ccccc2CCc2ccccc21	-102*	nt	nt	nt	nt	-8%
COc1ccc(OC)c2sc(NC(=O)CCSc3ccccc3)nc12	-20	-10%	-25%	10µM*	-22%	5%
